Drawing on PubChem BioAssay AID1508600 (Functional Genomics Laboratory (NCATS/FGL), 2020), this text covers z-score for 69 sequences.

Among all 53,000 sequences or so, about 3,700 (7%) were called active. Only a selection was taken, and actives are over-represented in it overall. Unmarked numbers belong to inactive results.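 How the source made its calls: active means gene knockdowns whose robust z-score for IL-1 alpha signal is at least 2 or at most -2, so actives lie on both sides; inactive means the rest.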

The nature of the assay: Components of the Cytosolic LPS Sensing Pathway: Gene Identification via Genome-wide siRNA Screen.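 Further: robust z of the log signal after scaling to non-targeting control siRNA wells of the plate.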 The following applies: RAW264.7 macrophages, IL-1a HTRF, actives lie on both sides, screened at 100 nM (by protocol), cells primed 5 h with Pam3CSK4 first. Summed up: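 Three distinct siRNAs per gene were tested singly at 100 nM in RAW264.7 macrophages. Following Pam3CSK4 priming and 24 hour LipidA transfection, IL-1a secretion was read by HTRF.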
(In general: TR-FRET usually uses a lanthanide donor and a delayed reading to cut background.)
In the case of GCCAAGCUUAAGAACUUAATT against Oas3, the z-score was 1.51.

With GGCGGCACAAAUUGUUUUUTT against Gimap9, the z-score was -2.03 (active).

As to CCUUGUUUGAAUAACGAACTT against 5830427D03Rik, the z-score is -1.73.

In the case of CGUUGAUGUGUAUUUAAACTT against Vopp1, the z-score was 0.704.

On to CCCGUAUCUUUUUAGCUAATT against A630038E17Rik, for which the z-score was 0.35.

Regarding GUCAUCAAACUAGGUGCUGTT against Olfr584, the z-score is -2.22 (active).

With GCGCGCAGUGAACGAAAAATT against Mycn, the z-score was 1.14.

In the case of GCCUUGUCUUCCUUCAGUGTT against Sprr2a1, the z-score is -0.172.

Consider GCAAUGUUAUUUUCACCAGTT against Slc3a1, for which the z-score was 0.61.

For GGUGAUGAUGAUGUCUUUGTT against B3gnt7, the z-score was 1.93.

With GGGCUAUCUUCUGAUUGGCTT against Zp3r, the z-score is -2.45 (active).

For the sequence GCCCAUCUGAUGAAUACAATT against Mrto4, the z-score is 1.45.

For the sequence CCAGCUUGUUACUAAGUAATT against Mgat3, the z-score is -0.227.

For “GGUGUUCUUUGACAGUGCCTT against Atp5d”, the z-score was 0.107.

On to CCAUGUCGUAUGUGAUUCUTT against Hils1, for which the z-score is -0.528.

With GCCCAGGUCUAAUGUCUAATT against Tac4, the z-score is 0.234.

Consider GGCCUGCCGGAGAUAAAGATT against Tex43, for which the z-score is -0.759.

GGAAGCCACGGUCAUGUGUTT against Trim9: the z-score is 0.746.

As for CCUUCCUACAACAAGUGUGTT against Galnt1, the z-score was 2.02 (active).

Regarding GGAGUAGAUGACAACACUATT against Defb19, the z-score is -0.401.

For the sequence GCAUUAGUCAUUGUUAACGTT against Hsd17b4, the z-score is 0.653.

For GCCAUACAUAAACUACAAUTT against Gulo, the z-score was -0.175.

Consider GCACCGACCACCAAAUCUATT against Prol1, for which the z-score is 0.65.

Consider GGAUGACCUUGAAAGCAGUTT against Usp29, for which the z-score is -0.677.

With GGUGAUGGAGAAGAGAAGATT against Fam107b, the z-score was 2.88 (active).

As to CGAGUUCAAACCGUCCUCUTT against Sdhc, the z-score is 0.105.

For the sequence GGUAGAAGAGAACUGGACATT against Oas1a, the z-score was 0.228.

Turning to CCGAUAAUGCUUUCUUUGGTT against Ppp1cc, the z-score was 0.547.

With GCCCAUCUUAGCAUUCUCUTT against Aldh4a1, the z-score is -1.91.

Consider GGUUUGGCUUAGCUCAUCATT against Mettl24, for which the z-score is -2.72 (active).

GGCAAAUUAUUAGUACAGUTT against Gabpa: the z-score is 1.41.

For GGACAUCGUGCUCUAUCUCTT against Nrarp, the z-score is -1.07.

GCGAUGUCAAUCAAUUCUGTT against Gpr37l1: the z-score was 0.513.

Regarding GGAUUAAAUCCGAAAAGCUTT against Tmem51, the z-score is -2.36 (active).

In the case of GGGACUUGAUCUCCUGAGUTT against Krtap4-2, the z-score is -0.223.

Consider GGUAUCUUUAGGUUUCUGGTT against Vmn2r37, for which the z-score is 0.499.

Regarding GGCAAUGAGUCUGACCUCUTT against Capg, the z-score was -1.39.

In the case of GGAUGAAGAAACAAGAAAGTT against Tmc1, the z-score was -2.46 (active).

For the sequence “GGUCAUUCAGCUGGAAGAUTT against Zfp143”, the z-score was -1.07.

Consider GGAUCUAUUCUCUCUGAUGTT against Prune2, for which the z-score was 1.03.

For GGCAUCUGAGUGAUAUAAATT against Dcps, the z-score is 0.109.

Consider GCUUGUCUCACACAGCUCUTT against Olfr401, for which the z-score was -3.11 (active).

In the case of GCUUGUGUUUUAGAGCCGCTT against Mat1a, the z-score was 0.653.

Take GGUGUGUUUUGUAUUGAUUTT against Olfr843: the z-score was 0.482.

Regarding CCAAAGGGAAGAGUUAUGCTT against Tmem126b, the z-score was 2.34 (active).

CCAGCUUUCAUUAACUUUATT against Ppp1r10: the z-score is -0.571.

With CCCAGAAGAGGUUACAUUUTT against Cd200r4, the z-score is 0.0312.

Consider “GGAAGAGGACCAAAGUGCUTT against Pnpla7”, for which the z-score was 1.75.

For GGUGAUAAUUAAUGUCUUGTT against Naip1, the z-score was 2.08 (active).

Consider GCGGAGAAUAACAUAUCUCTT against Fut8, for which the z-score is -0.521.

On to GCUCACUUAUCUACGUUUUTT against Trim15, for which the z-score is 0.639.

On to GCGACAACUUAAAGACCGGTT against Cand2, for which the z-score was 0.0878.

In the case of GGGUGUCUUUCCUGUGUGATT against Pkmyt1, the z-score is -0.804.

On to GCCAUAUAAGAUUCUUGUGTT against Pi4kb, for which the z-score is -0.63.

Turning to CGUAUUCUGGUAGUGAAGGTT against Olfr1384, the z-score is -2.3 (active).

As to AAGGUGCAGAGUUACACGUTT against H2-T10, the z-score was 1.17.

Consider “GGACGUGUACAUUGUCAAGTT against Unc5a”, for which the z-score was 2.07 (active).

In the case of GCCUGAAUUCCACUACUCGTT against Def8, the z-score was 0.551.

Consider GGGAAGUUCAUAUUGAUCCTT against Gsdma, for which the z-score is 0.691.

Consider GGACCUUUCUGAAGUCCAATT against Ahsp, for which the z-score is -0.0978.

As for GGCGGAACACAUGACUAGGTT against Ilf3, the z-score is 0.189.

Turning to GCCAAUGCUUCCAUUACCATT against Abca17, the z-score is 0.141.

As to GGACUGAUGGAUCCUUCCATT against Krtcap3, the z-score was -2.12 (active).

In the case of CCGUCUAUUAGUGAAGAUGTT against Pex1, the z-score was 0.0157.

On to GCCGUUGCCUUUCAAGGGATT against Inhbe, for which the z-score is -0.112.

As to CCGAAGCAUUUUCCCAUCUTT against Slc22a20, the z-score was -0.293.

For GGGAUCCCUUCUGGAAAAGTT against Dmrtc2, the z-score was 0.581.

Turning to GGAGAGGUCAGAUAGAAAUTT against Zbtb41, the z-score is -2.29 (active).

Take GCCGAUACUUGAGCCAGUUTT against Srd5a1: the z-score is 0.477.
